From PubChem BioAssay AID1159580 (chemical genetic matrix, 2015)
Screen size: about 5,500 compounds; about 2,000 (36%) were called active. Another 18% or so got no clear call; they are omitted. Cut-off read from the data, not from the text of the source: active = normalized growth mostly below about 0.91 (no sharp cut-off); inconclusive = no clear call, values can overlap the other calls; inactive = mostly above about 0.92. The list shows a part of the results.

Assay: chemical genetic growth profiling, strain panel (AID 1159580);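 note: tested at 20 µM; growth read once vehicle control cultures reached saturation at 30 °C; 1 = growth at the plate median or of vehicle wells; lower values mean less growth of the strain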
Conditions: S. cerevisiae deletion strains, growth OD

Measured: normalized growth

C[C@H]1C2Cc3ccc(O)cc3[C@]1(C)CCN2CC1CC1
inactive: locus YAL040C, strain CLN3, active compounds read low 0.994 | locus YCL061C, strain MRC1 (second series), active compounds read low 1.01 | locus YDR150W, strain NUM1, active compounds read low 1 | locus YDR363W, strain ESC2, active compounds read low 1.02 | locus YER002W, strain NOP16, active compounds read low 0.988 | locus YGR078C, strain PAC10, active compounds read low 1.01 | locus YGR229C, strain SMI1, active compounds read low 1.05 | locus YNL153C, strain GIM3, active compounds read low 1.02 | locus YNL175C, strain NOP13, active compounds read low 1.02 | locus YNL197C, strain WHI3, active compounds read low 1.02 | locus YNL224C, strain SQS1, active compounds read low 1 | locus YNL322C, strain KRE1, active compounds read low 1.02 | locus YOR083W, strain WHI5 (second series), active compounds read low 1.04 | locus YPL055C, strain LGE1, active compounds read low 1.02 | locus YPL241C, strain CIN2, active compounds read low 1.01
